Lamin A splicing: qHTS Assay for Modulators of Lamin A Splicing; HeLa LMNA splicing GFP/RFP minigene ratio, 48 h; Potency, µM (highest dose often 46.1 µM), without a hit: top-dose ratio change, negative = inhibition, actives largely listed as inhibitors; actives 0.01% (n = 200,000); active = well fitted inhibition curve with a large enough effect in the signal ratio, with a control signal flat, not every such curve was filed as active; inconclusive = small, poorly fitted or top-dose-only effect, or effect the other way, or a change in a side signal; the % refers to the signal ratio; also: potency is read from the fitted curve at half-maximal effect; % is scaled to controls: 0 for no effect and ±100 for the full control effect
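Read-out is the ratio of GFP to DsRed2 object intensity, acquired by 488 nm laser-scanning cytometry on HeLa lamin A-EGFP minigene reporter cells. Compound incubation 48 hrs at 37 °C in Opti-MEM with 2% FBS; DMSO 0.5% final.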
JMJD2E inh: qHTS Assay for Inhibitors of Human Jumonji Domain Containing 2E (JMJD2E); Lysine-specific demethylase 4E (Homo sapiens), B2RXH2; JMJD2E catalytic domain, FDH-coupled NADH fluorescence (FDH is formaldehyde dehydrogenase); Potency, µM (top dose mostly 57.1 µM), for inactives: at the top dose activity change, negative = inhibition, hits mostly inhibitors; actives 1.6% (n = 230,000); active = well fitted inhibition curve with a large enough effect, not every such curve was filed as active; inconclusive = small, poorly fitted or top-dose-only effect, or another doubt; inactive = no such curve, though single readings can be large or run the other way;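 also: potency is read from the fitted curve at half-maximal effect; 0% = wells with enzyme and -100% = buffer wells without enzyme; nearly all actives have a fitted effect of over 50% in size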
ALDH1A1 block: qHTS Assay for Inhibitors of Aldehyde Dehydrogenase 1 (ALDH1A1); Potency, µM (titrated, usually from 75.3 µM), without a hit: at the top dose activity, negative = inhibition, actives largely listed as inhibitors; Aldehyde dehydrogenase 1A1 (Homo sapiens), P00352; AID 1030, 2008; actives 7.3% (n = 220,000); Purified ALDH1A1, NADH fluorescence, propionaldehyde substrate; active = well fitted inhibition curve with a large enough effect, not every such curve was filed as active; inconclusive = small, poorly fitted or top-dose-only effect, or another doubt; inactive = no such curve, though single readings can be large or run the other way;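 also: potency is read from the fitted curve at half-maximal effect; plate controls were no enzyme wells and a reference inhibitor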
Sfp inh: qHTS Assay for Inhibitors of Bacillus subtilis Sfp phosphopantetheinyl transferase (PPTase) | Biochemical Sfp PPTase activity, qHTS | Potency, µM, without a hit: largest response in the series, negative = inhibition, most hits filed as inhibitors | actives 3.5% (n = 310,000) | AID 1490, 2009;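 also: the enzyme is Sfp with the accession as filed and its product quenches rhodamine fluorescence; potency is read from the fitted curve at half-maximal effect; 0% = enzyme reaction without inhibitor and -100% = no enzyme wells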
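Fluorescence-quenching assay: 15 nM Sfp-PPTase preincubated 15 min at room temperature with compound, then 5 uM rhodamine-CoA and 12.5 uM BHQ-2-labelled YbbR peptide added. Fluorescence (ex 525/em 598 nm) read at start and after 30 min; difference gives rate.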
G9a inh: qHTS Assay for Inhibitors of Histone Lysine Methyltransferase G9a; Potency, µM (top dose mostly 102 µM), for inactives: at the top dose activity, negative = inhibition, usual class: inhibitors; G9a H3K9 monomethylation, AlphaScreen, 2 h; AID 504332, 2011; actives 8.8% (n = 350,000); Histone-lysine N-methyltransferase EHMT2 (Homo sapiens), Q96KQ7; also: potency is read from the fitted curve at half-maximal effect; % is scaled to controls: 0 for no effect and ±100 for the full control effect; nearly all actives have a fitted effect of over 75% in size
Target sequence (Q96KQ7 913-1193 limits assumed): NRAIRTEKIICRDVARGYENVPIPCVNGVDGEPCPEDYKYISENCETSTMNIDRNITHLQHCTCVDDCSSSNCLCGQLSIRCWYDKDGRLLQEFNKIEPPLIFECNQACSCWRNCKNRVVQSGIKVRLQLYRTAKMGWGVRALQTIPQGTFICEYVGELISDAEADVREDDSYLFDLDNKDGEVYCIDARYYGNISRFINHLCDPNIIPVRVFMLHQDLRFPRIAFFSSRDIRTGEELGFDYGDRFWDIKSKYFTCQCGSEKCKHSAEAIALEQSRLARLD
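Compounds were preincubated with 20 nM G9a for 15 min, after which biotinylated H3K9 peptide (500 nM) and SAM (20 uM) started a 2 h room-temperature reaction. Monomethylated product was quantified by antibody-based AlphaScreen chemiluminescence.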
miR-21 act: qHTS Assay for Modulators of miRNAs and/orActivators of miR-21; HeLa miR-21 FLuc reporter, luciferase, 48 h; Potency, µM (highest dose often 38.3 µM), for inactives: at the highest dose activity change, positive = activation, most hits filed as activators; 340,000 tested, under 10 active; AID 2288, 2010;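 also: % of control where 0% means no effect; miR-21 action dims this reporter so a rising signal means less miR-21 action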
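Using DMEM plus 10% FBS, HeLa miR-21-FLuc cells are incubated with test compounds (final up to about 40uM) for 48 hours; firefly luciferase signal is then imaged following reagent-mediated lysis.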
Active calls of the source: *; u = inconclusive; x = no result given; [ ] = remark or other dose. The list is not random: actives were taken first. Their share in the collection is about 13%. Unless noted, calls follow the shape of the dose curve; as a rule, active = well fitted curve in the direction sought with a large enough effect; inconclusive = small, poorly fitted or top-dose-only effect, or another doubt; inactive = no such curve, though single readings can be large; an effect the other way counts as inactive or inconclusive.

SMILES | Lamin A splicing | JMJD2E inh | ALDH1A1 block | Sfp inh | G9a inh | miR-21 act
C=CCN(c1ccccc1)S(=O)(=O)c1cccc(C(=O)Nc2nc3ccccc3[nH]2)c1 | u | 28.2µM* | u | 28.3% | 16.8%[59 µM] | 12.2%
CCCSc1ccc([C@@H]2[C@@H]3C(=O)N(C)C(=O)[C@@H]3[C@]3(C(=O)OC)CCCN23)cc1OC | x | x | x | x | -9.4%[2.33 µM] | x
COc1ccc(S(=O)(=O)CCC(=O)NCCc2ccc(Cl)cc2)cc1 | 7.1% | -5.0% | u | 3.9% | 7.5% | -2.7%
COc1ccc(S(=O)(=O)N2CCOCC2)cc1NC(=O)Cc1ccccc1Cl | 3.4% | -6.7% | -9.3% | -0.5% | 15.1%[59 µM] | -2.8%
COc1ccc(/C(C#N)=C/c2cccnc2)cc1 | x | u | x | 12.6% | 32.0% | -56.2%
CC(=O)Nc1ccc(S(=O)(=O)N2CCCc3ccccc32)cc1 | -29.9% | 8.8% | -7.4% | 11.3% | 0.0%[12.7 µM] | 17.8%
CC1Cc2cc(/C(O)=C3/C(=O)C(=O)N(CCCn4ccnc4)C3c3ccco3)ccc2O1 (configuration not stated) | 4.7% | 0.8% | u | -1.5% | u | -43.8%
c1ccc(-n2nnnc2SCc2cccc3nsnc23)cc1 | u | -5.8% | 14.1µM* | 6.6% | -11.2% | -11.6%
Cc1ccc(C(=O)N2CCCCC2)cc1S(=O)(=O)N1CCOCC1 | x | x | x | 0.1% | x | 2.3%
COC(=O)c1ccccc1NC(=O)CSc1ncccn1 | x | -25.0% | x | 17.6% | -4.0% | -7.2%
Cc1nn(CCCC(=O)Nc2cc(C(F)(F)F)ccc2Cl)c(=O)c2c1sc1ccccc12 | x | x | x | x | -42.5%[59 µM] | -6.6%
CC(C)CO/N=C1/[C@H]2O[C@@H]2[C@@H](O)[C@H]2[C@H]1CCn1c(=O)n(C)c(=O)n12 | x | x | -0.1%[13.5 µM] | 16.6% | x | x
CC1CCC2C(=O)N(c3ccc(C(=O)Oc4cccc5cccnc45)cc3)C(=O)C2C1 (configuration not stated) | -18.2% | -2.7% | u | 10µM* | u | -3.4%
Cc1ccc(/C=C2\CC(C)CC3=C2NC(=S)NC3c2ccc(C)cc2)cc1 (configuration not stated) | x | u | x | u | u | -2.1%
N#Cc1cccc(NC(=O)Nc2cccs2)c1 | -1.5% | -5.1% | -1.9% | u | 79.4µM* | 0.3%
N#CC1=C(N)Oc2cc(N)ccc2C1c1ccccc1Cl (configuration not stated) | x | x | x | 12.8% | x | 21.7%
CCNc1ncc2nc(-c3cccc(C#N)c3)c(=O)n(C)c2n1 | x | x | u | -20.2% | -4.0%[12.7 µM] | x
Cc1cc(C=O)c(C)n1-c1ccc(N2CCCC2)c([N+](=O)[O-])c1 | u | 2.6% | 0.447µM* | 0.4% | u | -3.0%
CCOC(=O)c1cnc(-n2nc(C)cc2C)nc1NC1CCCC1 | x | u | x | 31.6µM* | x | u
N#CCCN1CCCN(CCC#N)CCN(CCC#N)CCCN(CCC#N)CC1 | x | x | x | 0.4% | -9.7%[2.33 µM] | 0.0%
CCCCN(CC)S(=O)(=O)c1ccc(C(=O)Nc2nnc(-c3cccs3)o2)cc1 | u | 25.1µM* | u | 30.6% | -6.3% | u
Cc1nc2ccc(Cl)cn2c1C(=O)NN | 0.6%[46 µM] | 6.5% | 2µM* | -9.5% | -7.5% | 9.0%
Cc1ccc(C2CC(=O)N(Cc3ccccc3)c3c2c(C)nn3-c2nc(C)cc(C)n2)cc1 (configuration not stated) | 22.8%[46 µM] | x | x | x | 5.9%[59 µM] | -0.8%
Cc1nc(-c2cccc(C(F)(F)F)c2)sc1C(=O)O | 6.4%[46 µM] | -1.6% | u | 12.6% | 56.2µM* | -58.3%
CCCCN(C(=O)c1ccc([N+](=O)[O-])o1)c1c(N)n(CC(C)C)c(=O)[nH]c1=O | x | x | x | x | 28.2µM* | x
O=C(COc1ccc([N+](=O)[O-])cc1)N/N=C/c1ccccn1 | 10.5% | 2.5% | 2.6% | 79.4µM* | 13.9% | -6.5%
O=S(=O)(NCCSc1ccc(Cl)cc1)c1ccc2c(c1)OCCO2 | u | -1.2% | 14.1µM* | -5.3% | 76.7%[59 µM] | -5.5%

Compound activity from PubChem BioAssay.
